Reference: the supplement of paper PMC7411054
Structures can show the parent of a compound that is named as a salt.

Assays:
Details in all cases: treatment time: 24 h
HepG2-ACTB-RAB5A = assay: lowest phenotypically active concentration; higher = less potent
Summary of the method: (§1)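 Cells from fifteen gene-edited reporter lines (A549, HepG2 and WPMY1) were treated for 24 h at 0.3, 1, 3 or 9 µM and imaged live, four wells per condition. Features were normalised per well to solvent control wells. A condition deviated if ≥3 of 4 wells passed the 95th percentile of control Euclidean distances and was reproducible if its median replicate Pearson correlation beat the 95th percentile of non-replicates; phenotypic activity needed both.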

HepG2-CANX-COX4 = assay: as above
Summary of the method: as §1

HepG2-TP53BP1-CLTA = assay: as above
Summary of the method: as §1

HepG2-TUBA1B-RELA = assay: as above
Summary of the method: as §1

WPMY1-ACTB-RAB5A [1] = assay: as above
Summary of the method: as §1

WPMY1-CANX-COX4 = assay: as above
Summary of the method: as §1

WPMY1-GM130-SQSTM1 = assay: as above
Summary of the method: as §1

WPMY1-TP53BP1-CLTA = assay: as above
Summary of the method: as §1

WPMY1-TUBA1B-RELA = assay: as above
Summary of the method: as §1

WPMY1-ACTB-RAB5A [2] = assay: phenotypically active (imaging signature differs from DMSO and reproducible) at any of 0.3-9 uM (binary (1 = active, 0 = inactive)); higher = active
Summary of the method: as §1

| SMILES | lowest phenotypically active concentration (HepG2-ACTB-RAB5A) [µM] | lowest phenotypically active concentration (HepG2-CANX-COX4) [µM] | lowest phenotypically active concentration (HepG2-TP53BP1-CLTA) [µM] | lowest phenotypically active concentration (HepG2-TUBA1B-RELA) [µM] | lowest phenotypically active concentration (WPMY1-ACTB-RAB5A [1]) [µM] | lowest phenotypically active concentration (WPMY1-CANX-COX4) [µM] | lowest phenotypically active concentration (WPMY1-GM130-SQSTM1) [µM] | lowest phenotypically active concentration (WPMY1-TP53BP1-CLTA) [µM] | lowest phenotypically active concentration (WPMY1-TUBA1B-RELA) [µM] | phenotypically active (WPMY1-ACTB-RAB5A [2]) |
| --- | --- | --- | --- | --- | --- | --- | --- | --- | --- | --- |
| COc1cc(C(=O)NC2CCN(C)CC2)c(F)cc1Nc1ncc2c(n1)N(C1CCCC1)CC(F)(F)C(=O)N2C [TAK 960 hydrochloride] | ≤ 0.3 | ≤ 0.3 | ≤ 0.3 | ≤ 0.3 | ≤ 0.3 | 1 | ≤ 0.3 | ≤ 0.3 | ≤ 0.3 | 1 (active) |
| CC(C)n1nc(-c2cc3cc(O)ccc3[nH]2)c2c(N)ncnc21 | 1 | ≤ 0.3 | 3 | 1 | 1 | 1 | 1 | 1 | 3 | 1 (active) |
| Clc1ccc(C2(c3ccc(-c4cn[nH]c4)cc3)CCNCC2)cc1 | ≤ 0.3 | ≤ 0.3 | ≤ 0.3 | ≤ 0.3 | ≤ 0.3 | ≤ 0.3 | ≤ 0.3 | 1 | ≤ 0.3 | 1 (active) |
| O=C(NCCCNc1nc(Nc2cccc(NC(=O)N3CCCC3)c2)ncc1I)c1cccs1 | 3 | 1 | 1 | ≤ 0.3 | 3 | 3 | 3 | 3 | 3 | 1 (active) |
| NC(=O)Nc1cc(-c2cccc(F)c2)sc1C(=O)N[C@H]1CCCNC1 [AZD 7762 hydrochloride] | ≤ 0.3 | 1 | ≤ 0.3 | ≤ 0.3 | ≤ 0.3 | ≤ 0.3 | 1 | ≤ 0.3 | ≤ 0.3 | 1 (active) |
| Nc1nc(S)c2[nH]cnc2n1 [thioguanine] | 9 | 1 | 1 | 1 | 1 | 1 | 1 | 9 | 9 | 1 (active) |
| CN1CCN(c2ccc(OC(F)(F)F)c(Nc3ncc4c(n3)-c3c(c(C(N)=O)nn3CCO)CC4)c2)CC1 | ≤ 0.3 | ≤ 0.3 | ≤ 0.3 | ≤ 0.3 | ≤ 0.3 | 1 | 1 | ≤ 0.3 | ≤ 0.3 | 1 (active) |
| CC(C)(N)c1cc(C(=O)N[C@@H]2CCc3ccc(OC4=C5CCC(=O)N=C5NC=C4)cc3C2)cc(C(F)(F)F)c1 [ML 786 dihydrochloride] | ≤ 0.3 | ≤ 0.3 | ≤ 0.3 | ≤ 0.3 | 1 | 1 | 1 | 1 | 9 | 1 (active) |
| CC(=O)NC1=NN(C(C)=O)C(C)(c2ccccc2)S1 (stereo not given) | 9 | 3 | 3 | 3 | 3 | 9 | 3 | 3 | 3 | 1 (active) |
| Cc1c[nH]c2nccc(Oc3c(F)cc(Nc4cc(Cl)nc(N)n4)cc3F)c12 | ≤ 0.3 | ≤ 0.3 | ≤ 0.3 | ≤ 0.3 | ≤ 0.3 | ≤ 0.3 | ≤ 0.3 | 1 | ≤ 0.3 | 1 (active) |
| COc1ccc(S(=O)(=O)N(C(C)=O)c2ccccc2/C=C/c2cc[n+]([O-])cc2)cc1 | 3 | 3 | 3 | 3 | 1 | 3 | 3 | 3 | 1 | 1 (active) |
| COc1ccccc1-c1c[nH]c2ncc(-c3cncc(C(=O)N(C)C)c3)cc12 | ≤ 0.3 | ≤ 0.3 | ≤ 0.3 | ≤ 0.3 | ≤ 0.3 | ≤ 0.3 | ≤ 0.3 | ≤ 0.3 | 3 | 1 (active) |
| CCC(=O)N1CCN(c2ccc(-n3c(=O)ccc4cnc5ccc(-c6cnc7ccccc7c6)cc5c43)cc2C(F)(F)F)CC1 [Torin 1] | ≤ 0.3 | ≤ 0.3 | ≤ 0.3 | ≤ 0.3 | ≤ 0.3 | ≤ 0.3 | ≤ 0.3 | ≤ 0.3 | ≤ 0.3 | 1 (active) |
| O=C(c1cccc(Cl)c1F)N1CCN(Cc2cccc(Nc3nccs3)n2)CC1 | ≤ 0.3 | ≤ 0.3 | ≤ 0.3 | ≤ 0.3 | 1 | 9 | 3 | ≤ 0.3 | 1 | 1 (active) |
| Nc1ccc(-c2cccc3c(=O)cc(N4CCOCC4)oc23)cc1 | 3 | 9 | 9 | 9 | 3 | 3 | 3 | 9 | 9 | 1 (active) |
| CCOC(=O)CCNc1cc(N2CCc3ccccc3CC2)nc(-c2ccccn2)n1 | 3 | 3 | 3 | 3 | 9 | 9 | 3 | 3 | 9 | 1 (active) |
| C[C@@H]1CN(CC(=O)Nc2ccc3c(c2)Cc2cccc(-c4cc(=O)cc(N5CCOCC5)o4)c2S3)C[C@H](C)O1 | 1 | 3 | 3 | 3 | 3 | 3 | 3 | 3 | 9 | 1 (active) |
| Nc1ccc(-c2ccc3ncc4ccc(=O)n(-c5cccc(C(F)(F)F)c5)c4c3c2)cn1 [Torin 2] | ≤ 0.3 | ≤ 0.3 | ≤ 0.3 | ≤ 0.3 | ≤ 0.3 | ≤ 0.3 | ≤ 0.3 | ≤ 0.3 | ≤ 0.3 | 1 (active) |
| C[C@@H](CN1CCC(n2c(=O)[nH]c3cc(Cl)ccc32)CC1)NC(=O)c1ccc2ccccc2c1 | 9 | 9 | 9 | 3 | 9 | 9 | 9 | 9 | 9 | 1 (active) |
| Cc1ccc(-n2nc(C(C)(C)C)cc2NC(=O)Nc2ccc(OCCN3CCOCC3)c3ccccc23)cc1 | 1 | 3 | 3 | ≤ 0.3 | 3 | 1 | 1 | 9 | 1 | 1 (active) |
